Test [1] in a line: qHTS for Inhibitors of Plasmodium falciparum (DD2) proliferation (AID 504314).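 Note: parasite DNA measured by SYBR Green fluorescence after red cell lysis; plate controls were DMSO vehicle for no effect and artemisinin wells for full effect.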 Particulars: P. falciparum Dd2 in erythrocytes, SYBR Green growth, 72 h; series mostly up to 6.11 µM. The method in brief:
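SYBR Green DNA-fluorescence growth assay: infected RBCs at 0.3% parasitemia, 2.5% hematocrit, 72 h compound exposure, 37C, 5% CO2; overnight lysis with dye at RT; normalized to 0.29 uM artemisinin and vehicle.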

Test [2] can be described thus: qHTS for Inhibitors of Plasmodium falciparum (GB4) proliferation (AID 504315).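 Note: 0% = DMSO vehicle and -100% = 0.29 µM artemisinin control; nearly all actives have a fitted effect of over 50% in size.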 The following applies: P. falciparum GB4 in erythrocytes, SYBR Green DNA, 72 h; series mostly up to 6.7 µM. The method in brief: (§1)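 Parasite growth measured as SYBR Green DNA fluorescence (ex 485, em 535 nm) after overnight lysis following 72 h culture at 37 °C, 0.3% parasitemia, 2.5% hematocrit. Values normalized against DMSO and 0.29 uM artemisinin controls, with plate-stack correction.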
(In general: Quantitative high-throughput screening tests each substance at several concentrations.)

Test [3] in a line: qHTS for Inhibitors of Plasmodium falciparum (7G8) proliferation (AID 504316).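 Note: 0% = DMSO vehicle and -100% = 0.29 µM artemisinin full kill; nearly all actives have a fitted effect of over 65% in size.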 The following applies: P. falciparum 7G8 in erythrocytes, SYBR Green DNA, 72 h; series mostly up to 6.7 µM. The method in brief: as §1
The nature of test [4]: qHTS for Inhibitors of Plasmodium falciparum (HB3) proliferation (AID 504318).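 Note: 0% = DMSO vehicle and -100% = artemisinin control; nearly all actives have a fitted effect of over 60% in size.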 Particulars: P. falciparum HB3 in erythrocytes, SYBR Green DNA, 72 h; series mostly up to 7.21 µM. Put shortly: as §1
Test [5] in a line: qHTS for Inhibitors of Plasmodium falciparum (CP250) proliferation (AID 504320).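 Note: plate controls were DMSO vehicle for no effect and 0.29 µM artemisinin control for full effect.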 The following applies: P. falciparum CP250 in erythrocytes, SYBR Green DNA, 72 h; series mostly up to 6.7 µM. The method in brief:
as §1

The target of test [6] is Catechol O-methyltransferase (Homo sapiens) (UniProt P21964). The test is described as follows: Confirmatory Screen for Target Class Profiling of Small Molecule Inhibitors of Methyltransferases (AID 1745852; calls by dose curve; for activity change, negative = inhibition: % is set by controls: 0 for no effect and ±100 for the full control effect). The following applies: MTase-Glo luminescence, SAH detection, recombinant enzyme; measured here: COMT max response; stronger effect = lower value.
Chain of Catechol O-methyltransferase (Homo sapiens) (P21964 whole entry, looked up): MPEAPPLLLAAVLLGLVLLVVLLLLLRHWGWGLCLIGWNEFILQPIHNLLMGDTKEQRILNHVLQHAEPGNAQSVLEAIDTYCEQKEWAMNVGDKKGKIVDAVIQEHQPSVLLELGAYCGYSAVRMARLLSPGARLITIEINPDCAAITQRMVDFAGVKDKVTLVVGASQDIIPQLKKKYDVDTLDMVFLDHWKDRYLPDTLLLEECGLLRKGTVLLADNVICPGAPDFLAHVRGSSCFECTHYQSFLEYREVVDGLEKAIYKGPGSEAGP
In test [7] the target is Guanidinoacetate N-methyltransferase (Homo sapiens) (UniProt Q14353). Described as above. The following applies: MTase-Glo luminescence, SAH detection, recombinant enzyme; activity change, negative = inhibition: at 57.3 µM (top of the series) unless noted; series mostly up to 57.3 µM.
Test [8] concerns the target Nicotinamide N-methyltransferase (Homo sapiens) (UniProt P40261). The test is described as above. The following applies: MTase-Glo luminescence, SAH detection, recombinant enzyme; measured here: NNMT max response; stronger effect = lower value.
The target of test [9] is Phenylethanolamine N-methyltransferase (Homo sapiens) (UniProt P11086). The test is described as above. The following applies: MTase-Glo luminescence, SAH detection, recombinant enzyme; measured here: PNMT max response; stronger effect = lower value.
Chain of Phenylethanolamine N-methyltransferase (Homo sapiens) (P11086 whole entry, looked up): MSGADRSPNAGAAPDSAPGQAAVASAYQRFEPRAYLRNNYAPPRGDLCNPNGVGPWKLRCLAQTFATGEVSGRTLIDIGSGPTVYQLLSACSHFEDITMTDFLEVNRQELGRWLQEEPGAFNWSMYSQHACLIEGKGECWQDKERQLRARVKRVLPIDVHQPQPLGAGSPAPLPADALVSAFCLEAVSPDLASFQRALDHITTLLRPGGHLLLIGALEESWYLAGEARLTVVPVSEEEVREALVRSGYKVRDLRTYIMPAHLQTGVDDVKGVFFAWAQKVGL
Test [10] addresses Cytochrome P450 1A2 (Homo sapiens) (UniProt P05177). The experiment in a line: p450-cyp1a2 (AID 410; calls by dose curve; note: potency is the fitted concentration of half-maximal effect). Particulars: recombinant CYP1A2, luciferin-ME demethylation, luminescence; series mostly up to 57 µM. The method in brief:
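Read-out is luminescence from luciferin produced by CYP1A2 demethylation of Luciferin-ME (100uM, at Km). Detection reagent stopped the 60 min NADPH-dependent reaction; signals were normalized to 57 uM furafylline.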

Test [11] concerns the target Glucocorticoid receptor (Homo sapiens) (UniProt P04150). The test is described as follows: GR-GFP Redistribution (AID 450;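 active = compounds whose dose series gives a full or clear partial fitted curve of increased nuclear translocation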; note: potency is the fitted concentration of half-maximal effect). The following applies: U2OS GR-GFP nuclear translocation, laser cytometry, 2 h.
The target is the same in test [12]. The test is described as follows: GR-EFC Redistribution (AID 451; calls by dose curve; note: potency is the fitted concentration of half-maximal effect). Particulars: CHO-K1 GR-EFC translocation, beta-gal luminescence, 2 h. Put shortly:
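CHO-K1 cells stably expressing nuclear-localized β-gal enzyme acceptor and GR fused C-terminally to the enzyme donor fragment; ligand-driven nuclear translocation restores β-gal by complementation. Compounds titrated up to 46 uM final, 2 h at 37 °C; luminescence read.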

Test [13] has as its target Mitogen-activated protein kinase 10 (Mus musculus) (UniProt Q61831). The experiment in a line: JNK3 AlphaScreen Assay (AID 530; active = well fitted curve in either direction with a large enough effect, not every such curve was filed as active;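 note: kinase came from lysate of stimulated human HepG2 cells; % is set by controls: 0 for no effect and ±100 for the full control effect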). Particulars: JNK3 lysate, c-Jun phosphorylation; series mostly up to 57.1 µM. The method in brief: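 Biotinylated GST-cJun(1-79) served as substrate for JNK3 in HepG2 lysates stimulated with IL-1beta and TNF-alpha. ATP was 10 uM final, pH 7.6. Ser73 phosphorylation was quantified by AlphaScreen (680 nm excitation).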
A general note: In Alpha technology, singlet oxygen from a donor bead excites a nearby acceptor bead.

The target in test [14] is Cytochrome P450 3A4 (Homo sapiens) (UniProt P08684). The experiment in a line: qHTS Assay for Activators of Cytochrome P450 3A4 (AID 885). Note: nearly all actives have a fitted effect of over 65% in size. The following applies: recombinant CYP3A4, Luciferin-PPXE luminescence, 60 min; series mostly up to 57.1 µM. Put shortly:
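Activators are scored by enhanced luminescence from CYP3A4 conversion of luciferin-PPXE (25uM, equal to KM) to luciferin, after 60 min at RT with an NADPH-regenerating system.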

Test [15] has as its target Cytochrome P450 2D6 (Homo sapiens) (UniProt P10635). The test is described as follows: qHTS Assay for Inhibitors and Substrates of Cytochrome P450 2D6 (AID 891). Note: potency is the fitted concentration of half-maximal effect; nearly all actives have a fitted effect of over 60% in size. Particulars: recombinant CYP2D6, luciferin-ME EGE luminescence; series mostly up to 57.1 µM. The method in brief:
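Luminescent read-out of luciferin formed by 5 nM human CYP2D6 demethylating 30 uM Luciferin-ME EGE (Km level) over 60 min at room temperature after NADPH regeneration addition. Data normalized to full inhibition by 1.43 uM quinidine.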

Test [16] addresses Cytochrome P450 2C19 (Homo sapiens) (UniProt P33261). The experiment in a line: qHTS Assay for Inhibitors and Substrates of Cytochrome P450 2C19 (AID 899). Note: potency is the fitted concentration of half-maximal effect; nearly all actives have a fitted effect of over 60% in size. Particulars: recombinant CYP2C19, luciferin-H EGE luminescence; series mostly up to 57.1 µM. Put shortly: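 NADPH-dependent conversion of Luciferin-H EGE (10uM, at KM) by 5nM enzyme in 50mM KPO4, 60 min at 37C following 10 min compound preincubation. Stopped with luciferin detection buffer; luminescence read after 20 min.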

The target in test [17] is Ubiquitin carboxyl-terminal hydrolase 1 (Homo sapiens) (UniProt O94782). The test is described as follows: Inhibitors of USP1/UAF1: Pilot qHTS (AID 504865).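 Note: rhodamine fluorescence freed from ubiquitin-rhodamine substrate followed over time; top concentration of the series differs between compounds; % is set by controls: 0 for no effect and ±100 for the full control effect; nearly all actives have a fitted effect of over 35% in size.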 Particulars: purified USP1/UAF1, Ub-rhodamine cleavage fluorescence; series mostly up to 114 µM. The method in brief: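 Kinetic fluorescence assay: 1nM USP1/UAF1, 15 min compound preincubation, then 150nM Ub-Rho; 480/540 nm.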
Chain of Ubiquitin carboxyl-terminal hydrolase 1 (Homo sapiens) (O94782 whole entry, looked up): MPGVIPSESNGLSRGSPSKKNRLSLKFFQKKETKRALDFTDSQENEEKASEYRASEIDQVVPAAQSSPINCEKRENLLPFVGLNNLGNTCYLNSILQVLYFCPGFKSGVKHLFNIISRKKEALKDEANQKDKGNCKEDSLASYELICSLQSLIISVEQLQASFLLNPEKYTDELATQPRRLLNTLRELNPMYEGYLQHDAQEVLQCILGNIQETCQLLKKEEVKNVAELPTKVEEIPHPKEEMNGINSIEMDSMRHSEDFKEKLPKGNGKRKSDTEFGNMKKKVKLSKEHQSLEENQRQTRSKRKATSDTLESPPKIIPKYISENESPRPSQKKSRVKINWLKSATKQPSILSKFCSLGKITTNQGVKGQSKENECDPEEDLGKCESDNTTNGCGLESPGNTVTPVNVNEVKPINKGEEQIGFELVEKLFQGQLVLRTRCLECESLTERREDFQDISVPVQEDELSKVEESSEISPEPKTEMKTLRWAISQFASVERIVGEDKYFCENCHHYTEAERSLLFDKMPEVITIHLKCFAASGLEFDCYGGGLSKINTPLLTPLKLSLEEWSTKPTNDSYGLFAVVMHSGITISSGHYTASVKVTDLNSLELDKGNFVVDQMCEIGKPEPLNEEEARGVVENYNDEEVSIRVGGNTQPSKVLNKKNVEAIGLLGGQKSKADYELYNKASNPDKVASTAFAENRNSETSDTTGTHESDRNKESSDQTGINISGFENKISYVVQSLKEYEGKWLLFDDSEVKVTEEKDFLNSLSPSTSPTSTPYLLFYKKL

In test [18] the target is DNA dC->dU-editing enzyme APOBEC-3G (Homo sapiens) (UniProt Q9HC16). The test is described as follows: qHTS for inhibitors of Vif-A3G interactions: Validation (AID 588379). Note: 0% is about no effect. Particulars: Vif-A3G protein interaction assay; series mostly up to 46.1 µM. The method in brief: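 Yellow fluorescence (Ex 488, Em 500-530) of Vif-coexpressing HeLa A3G-eYFP cells, scanned by Acumen cytometer, reports blocked A3G degradation. Cells plated at 700/well overnight at 37 deg C before compound addition, then a further overnight compound incubation at 37 deg C.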
Chain of DNA dC->dU-editing enzyme APOBEC-3G (Homo sapiens) (Q9HC16 whole entry, looked up): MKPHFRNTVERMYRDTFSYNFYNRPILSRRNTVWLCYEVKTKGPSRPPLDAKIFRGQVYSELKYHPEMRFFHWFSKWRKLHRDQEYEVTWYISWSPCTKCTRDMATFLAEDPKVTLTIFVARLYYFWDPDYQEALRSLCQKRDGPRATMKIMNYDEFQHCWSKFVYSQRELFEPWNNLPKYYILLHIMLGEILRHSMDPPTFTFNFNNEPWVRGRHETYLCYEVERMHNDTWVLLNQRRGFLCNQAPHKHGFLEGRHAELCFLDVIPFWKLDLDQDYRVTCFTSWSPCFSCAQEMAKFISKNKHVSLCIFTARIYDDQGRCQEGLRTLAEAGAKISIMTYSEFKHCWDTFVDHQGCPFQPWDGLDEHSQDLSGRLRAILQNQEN

Inconclusive results are not listed. The source made the active and inactive calls. Unless noted, calls come from the whole dose curve; as a rule, active = well fitted curve in the direction sought with a large enough effect; inconclusive = small, poorly fitted or top-dose-only effect, or another doubt; inactive = no such curve, though single readings can be large; an effect the other way counts as inactive or inconclusive.

Chain of Glucocorticoid receptor (Homo sapiens) (P04150 whole entry, looked up): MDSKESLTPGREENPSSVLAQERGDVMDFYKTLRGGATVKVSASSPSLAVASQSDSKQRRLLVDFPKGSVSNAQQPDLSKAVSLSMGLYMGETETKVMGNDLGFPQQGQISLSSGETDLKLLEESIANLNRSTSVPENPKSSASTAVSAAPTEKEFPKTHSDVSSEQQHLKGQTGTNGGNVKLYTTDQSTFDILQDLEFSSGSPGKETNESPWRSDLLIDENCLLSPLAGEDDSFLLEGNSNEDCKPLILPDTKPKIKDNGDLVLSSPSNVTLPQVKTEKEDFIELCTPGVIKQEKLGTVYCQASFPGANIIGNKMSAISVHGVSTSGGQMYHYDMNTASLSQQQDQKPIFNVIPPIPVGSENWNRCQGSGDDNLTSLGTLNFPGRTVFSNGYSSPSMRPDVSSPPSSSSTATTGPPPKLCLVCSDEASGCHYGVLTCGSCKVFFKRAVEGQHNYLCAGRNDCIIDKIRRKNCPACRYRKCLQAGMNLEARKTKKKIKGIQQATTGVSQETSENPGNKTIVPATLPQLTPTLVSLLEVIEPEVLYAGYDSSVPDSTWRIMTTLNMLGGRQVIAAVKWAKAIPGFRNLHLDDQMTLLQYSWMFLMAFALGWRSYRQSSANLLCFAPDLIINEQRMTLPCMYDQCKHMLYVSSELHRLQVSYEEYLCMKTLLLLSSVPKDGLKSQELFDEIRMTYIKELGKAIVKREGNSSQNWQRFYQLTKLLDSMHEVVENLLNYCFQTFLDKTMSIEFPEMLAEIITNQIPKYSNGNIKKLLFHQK
Chain of Nicotinamide N-methyltransferase (Homo sapiens) (P40261 whole entry, looked up): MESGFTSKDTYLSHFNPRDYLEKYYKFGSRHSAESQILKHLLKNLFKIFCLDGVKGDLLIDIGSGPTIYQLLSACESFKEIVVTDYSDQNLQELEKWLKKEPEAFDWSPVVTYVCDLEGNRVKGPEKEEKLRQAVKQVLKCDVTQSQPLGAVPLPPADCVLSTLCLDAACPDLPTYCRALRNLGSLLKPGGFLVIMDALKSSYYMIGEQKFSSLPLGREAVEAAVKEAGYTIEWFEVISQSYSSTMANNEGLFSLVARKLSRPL
Chain of Cytochrome P450 2D6 (Homo sapiens) (P10635 whole entry, looked up): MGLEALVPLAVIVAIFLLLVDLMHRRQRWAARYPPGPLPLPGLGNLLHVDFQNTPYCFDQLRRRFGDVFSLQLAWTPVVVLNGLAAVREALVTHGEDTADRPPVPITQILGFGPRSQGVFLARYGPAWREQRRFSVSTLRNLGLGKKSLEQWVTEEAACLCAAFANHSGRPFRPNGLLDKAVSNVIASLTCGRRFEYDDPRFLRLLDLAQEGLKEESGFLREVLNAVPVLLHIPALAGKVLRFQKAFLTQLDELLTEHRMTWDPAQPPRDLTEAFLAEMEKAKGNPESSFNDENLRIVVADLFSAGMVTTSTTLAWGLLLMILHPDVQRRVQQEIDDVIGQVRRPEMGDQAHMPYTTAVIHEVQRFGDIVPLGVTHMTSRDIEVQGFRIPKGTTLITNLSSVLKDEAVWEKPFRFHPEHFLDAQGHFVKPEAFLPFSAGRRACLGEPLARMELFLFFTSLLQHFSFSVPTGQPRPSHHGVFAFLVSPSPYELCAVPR
Chain of Cytochrome P450 2C19 (Homo sapiens) (P33261 whole entry, looked up): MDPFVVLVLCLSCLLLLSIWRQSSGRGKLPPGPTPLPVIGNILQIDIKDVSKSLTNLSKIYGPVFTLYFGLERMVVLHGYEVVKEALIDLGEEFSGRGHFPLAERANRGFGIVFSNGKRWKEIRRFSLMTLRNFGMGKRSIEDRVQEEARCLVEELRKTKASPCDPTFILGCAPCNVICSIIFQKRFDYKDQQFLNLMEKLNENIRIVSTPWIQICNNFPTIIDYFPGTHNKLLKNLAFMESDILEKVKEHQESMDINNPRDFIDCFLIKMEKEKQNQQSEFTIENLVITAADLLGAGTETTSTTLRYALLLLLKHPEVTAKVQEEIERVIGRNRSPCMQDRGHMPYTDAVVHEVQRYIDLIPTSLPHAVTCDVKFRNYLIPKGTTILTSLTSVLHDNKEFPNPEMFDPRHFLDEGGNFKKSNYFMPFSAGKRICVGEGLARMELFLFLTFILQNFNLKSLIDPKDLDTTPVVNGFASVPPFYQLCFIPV
Chain of Cytochrome P450 3A4 (Homo sapiens) (P08684 whole entry, looked up): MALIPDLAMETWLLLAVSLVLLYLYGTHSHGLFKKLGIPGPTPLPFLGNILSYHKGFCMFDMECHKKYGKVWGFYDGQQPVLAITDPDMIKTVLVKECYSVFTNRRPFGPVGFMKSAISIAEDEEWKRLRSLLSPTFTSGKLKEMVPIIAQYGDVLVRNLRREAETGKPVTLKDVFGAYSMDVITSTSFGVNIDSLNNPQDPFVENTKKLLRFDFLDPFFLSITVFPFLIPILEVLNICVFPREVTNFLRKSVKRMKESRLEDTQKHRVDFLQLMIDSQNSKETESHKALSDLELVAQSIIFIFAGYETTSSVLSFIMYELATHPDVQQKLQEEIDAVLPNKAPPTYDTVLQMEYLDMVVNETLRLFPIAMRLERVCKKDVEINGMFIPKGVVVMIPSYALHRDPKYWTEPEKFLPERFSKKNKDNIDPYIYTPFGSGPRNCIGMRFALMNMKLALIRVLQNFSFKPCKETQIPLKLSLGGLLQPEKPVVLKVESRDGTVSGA
Chain of Cytochrome P450 1A2 (Homo sapiens) (P05177 whole entry, looked up): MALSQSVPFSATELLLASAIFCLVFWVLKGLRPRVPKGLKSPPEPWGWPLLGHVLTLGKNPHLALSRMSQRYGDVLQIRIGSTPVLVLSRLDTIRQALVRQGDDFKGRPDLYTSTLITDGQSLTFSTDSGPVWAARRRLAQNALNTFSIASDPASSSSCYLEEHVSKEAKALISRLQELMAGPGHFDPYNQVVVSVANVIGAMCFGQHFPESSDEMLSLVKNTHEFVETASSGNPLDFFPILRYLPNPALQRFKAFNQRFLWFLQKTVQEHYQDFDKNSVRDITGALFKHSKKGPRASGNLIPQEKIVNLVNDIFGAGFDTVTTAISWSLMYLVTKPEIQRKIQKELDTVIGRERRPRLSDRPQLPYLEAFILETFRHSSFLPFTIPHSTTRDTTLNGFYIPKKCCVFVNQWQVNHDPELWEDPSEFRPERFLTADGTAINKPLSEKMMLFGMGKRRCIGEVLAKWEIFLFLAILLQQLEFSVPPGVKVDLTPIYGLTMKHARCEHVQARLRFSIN

With `Cc1noc(C)c1S(=O)(=O)N1CCc2nc(-c3ccccc3)c3c(c2C1)CO[C@@H](C)C3`, the activity, negative = inhibition in [1] was 2% [at 1.12 µM] (inactive). Besides, the Potency result in [2], in [3], in test [4] and in test [5] was “inactive” each time.

As to `O=C1NC(=O)/C(=C\c2ccc3c(c2)OC(F)(F)O3)S1`, the activity in test [6] is -3.87%; in [8], -7.77%; in test [9], -2.73%. Moreover, in [7], the activity change, negative = inhibition was -2.97%.

Consider `CCCCC#C[C@@H]1C=C[C@H](Oc2ccc(C(=O)OC)cc2)[C@@H](COC(=O)OCC)O1`, for which the Potency result in [1], in [2], in [3] and in [4] was “inactive” in each case.

For `COc1cc(OC)c2c(c1)OC1Cc3cc(OC)c(OC)cc3C2O1` (stereo not given), the activity, negative = inhibition in test [1] was -3.4% [at 1.12 µM] (inactive). Further, the Potency result in test [2], in [3] and in test [4] was “inactive” in each case.

On to `OCCNCCCOc1cccc(Cl)c1Cl`, for which the Potency in test [10] is 0.2 µM (active); in [11], > 46 µM (inactive); in test [12], > 46 µM (inactive); in [15], 0.158 µM (active); in test [16], 3.98 µM (active). The Potency result in [13], in test [14], in [17] and in test [18] was “inactive” throughout.

For the compound `CCN1C(=O)[C@@H]2[C@H]3[C@H](O)[C@H](O)CC(=NOC[C@@H](O)[C@H]4O[C@@H]5OC(C)(C)O[C@H]5[C@@H]4O)[C@@H]3CC[C@H]2C1=O`, the Potency entry in test [1], in test [2], in test [3], in test [4] and in [5] was “inactive” each time.

For the compound `COCCN1C(=O)N[C@@H](CCc2ccccc2)[C@H](C(=O)OC)[C@H]1C`, the Potency entry in test [1], in [2], in test [3], in test [4] and in [5] was “inactive” each time.

`N#Cc1ccc2c(c1)C[C@]1(c3ccsc3)Oc3c(c(=O)oc4ccccc34)[C@H]2O1`: the Potency entry in test [1], in test [2], in [4] and in test [5] was “inactive” throughout.

With `COc1ccc2c(c1)O[C@H](c1ccc3c(c1)OCO3)[C@@H](OC(=O)NCCOc1ccccc1)C2=O`, the Potency result in test [1], in [2], in test [3], in [4] and in [5] was “inactive” in each case.

In the case of `COC(=O)[C@H](COC(C)(C)C)NC(=O)O[C@@H]1C(=O)c2cc(OC)ccc2O[C@H]1c1cccc(OC)c1`, the Potency result in [1], in [2] and in [5] was “inactive” in each case.

`CCN1C(=NCCc2cccnc2)NC(CCc2ccccc2)C(C(=O)OC)=C1C` (stereo not given): the Potency entry in test [1], in test [2], in [3] and in [5] was “inactive” throughout.

Take `COC[C@H]1O[C@H](c2ccccc2)C=C[C@H]1OCc1cccc(Br)c1`: the Potency result in test [1], in test [2] and in [5] was “inactive” in each case.

In the case of `C=CCN1c2ccccc2[C@]23CCC(=O)N(CCCOC(C)C)C2=NC(C(=O)OC)=C(C(=O)OC)[C@H]13`, the Potency result in test [1], in [2] and in test [5] was “inactive” each time.

As for `c1ccc(-c2nc(-c3ccccc3)c(NC3CCCCC3)o2)cc1`, the Potency entry in test [1], in test [2], in test [3], in test [4] and in test [5] was “inactive” throughout.

For the compound `O=C(NN=C1C[C@@H](O)[C@H](O)[C@H]2[C@@H]3C(=O)N(Cc4ccc5c(c4)OCO5)C(=O)[C@@H]3CC[C@H]12)OCc1ccccc1`, the Potency entry in test [1], in test [2] and in [4] was “inactive” each time.

On to `COC(=O)N[C@H](C[N+](=O)[O-])c1cccc(C)c1`, for which the Potency result in test [1], in test [2], in [4] and in test [5] was “inactive” throughout.

Consider `COC(=O)CC=C[C@@H](C)[C@@H](C=NOC[C@@H](O)[C@H]1O[C@@H]2OC(C)(C)O[C@H]2[C@@H]1O)OC`, for which the Potency result in test [1], in [2], in test [3], in test [4] and in test [5] was “inactive” each time.

For the compound `C=COC[C@@H]1CN2[C@H](c3ccc(Br)cc3)[C@H](C)CC[C@H]2C(=O)O1`, the Potency result in test [1], in [2], in test [3], in [4] and in test [5] was “inactive” throughout.

With `COc1ccc2c(c1)O[C@H](c1ccc3c(c1)OCO3)[C@@H](OC(=O)N[C@H]1CCCc3ccccc31)C2=O`, the Potency entry in [1], in test [2], in test [3] and in test [5] was “inactive” each time.

For `O=C1Nc2cccc(Br)c2[C@@]12O[C@H](COc1ccccc1)CC1=CCC[C@H]12`, the Potency result in test [1], in [2] and in [5] was “inactive” throughout.

`COC(=O)CCCC1=CC2=C(c3ccccc3)C(=O)C(C)(OC(=O)C3CCCC3)C(=O)C2=CN1C1CCCCC1` (stereo not given): the Potency entry in test [1], in test [2], in test [3], in test [4] and in [5] was “inactive” in each case.

`CC1=C[C@@H](C)OC2(C1)C(=O)N(Cc1ccc(Br)cc1)c1cccc(Br)c12` (stereo not given in full): the Potency entry in [1], in test [2], in test [3] and in [5] was “inactive” throughout.

With `COC(=O)C1=C(C)N(Cc2ccccc2)C(=S)NC1c1ccccc1` (stereo not given), the Potency result in [1], in test [2], in test [3] and in test [5] was “inactive” throughout.
